Out of some 360,000 compounds screened, about 4,600 (1.3%) were called active. What follows is part of a selection rich in actives, with near analogues and random picks from the rest. Unmarked numbers belong to inactive results.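 How the source made its calls: active means percent inhibition above its own plate's cutoff, namely the mean of that plate's compound wells plus 3 SD; inactive means the rest.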
biological target: Muscarinic acetylcholine receptor M1 (Homo sapiens) (UniProt P11229); experiment: CHRM1 blockers of acetylcholine calcium response – CHO-K1 cells, Fluo-8 calcium fluorescence, 1536-well, primary screen (AID 588852); conditions: CHO-K1 hM1, Fluo-8 calcium fluorescence, ACh EC80 antagonist; at 3 µM; stronger effect = higher value;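 further: peak over basal fluorescence ratio during 140 s after agonist addition; 0% = ACh EC80 plus DMSO and 100% = DMSO alone without agonist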
Sequence (P11229 whole entry, looked up): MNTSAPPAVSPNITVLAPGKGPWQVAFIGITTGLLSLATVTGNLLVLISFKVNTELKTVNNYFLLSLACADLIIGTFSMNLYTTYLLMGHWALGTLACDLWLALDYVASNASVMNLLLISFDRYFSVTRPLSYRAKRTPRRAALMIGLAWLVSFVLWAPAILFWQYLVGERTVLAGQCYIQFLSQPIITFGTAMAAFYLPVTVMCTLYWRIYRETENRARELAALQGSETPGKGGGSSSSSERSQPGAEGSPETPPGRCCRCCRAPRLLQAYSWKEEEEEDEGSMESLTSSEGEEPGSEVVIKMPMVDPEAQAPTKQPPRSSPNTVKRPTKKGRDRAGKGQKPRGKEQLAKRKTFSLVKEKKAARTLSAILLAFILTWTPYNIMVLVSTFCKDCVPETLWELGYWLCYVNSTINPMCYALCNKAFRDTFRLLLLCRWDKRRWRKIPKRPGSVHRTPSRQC

Row | Structure (SMILES) | inhibition
1 | O=C(CC(O)(C(F)(F)F)C(F)(F)F)Nc1ccc(Cl)c(Cl)c1 | 41.1% (active)
2 | C/C(O)=C\c1nc(=O)c2c(C)cc(C)nc2n1-c1ccccc1 | -3.66%
3 | Cc1nn(-c2ccccc2)nc1C(=O)OCC(=O)N1CCCCC1C (stereo unspecified) | 3.01%
4 | O=C(CC1CCCCC1)Nc1c2c(nn1-c1ccc(F)cc1)CS(=O)(=O)C2 | 104% (active)
5 | CCCCC[C@H]1CN(C2CCCCC2)C(=O)[C@@H]1CC(=O)NCc1ccc(OC)cc1 | -1.3%
6 | NC(c1ccccc1)c1csc(NC(=O)Nc2cccc(C(F)(F)F)c2)n1 (stereo unspecified) | 6.11%
7 | COc1cc(C(C(=O)NC2CCCC2)N(Cc2ccccc2)C(=O)c2snc(C(N)=O)c2N)ccc1O (stereo unspecified) | 0.09%
8 | CC(C)(C)CC(=O)Nc1nc(C(N)Cc2ccc(C(F)(F)F)cc2)cs1 (stereo unspecified) | -6.85%
9 | CN(C)C(CNC(=O)c1cccc(S(=O)(=O)Nc2ccc(Br)cc2)c1)c1ccco1 (stereo unspecified) | -0.14%
10 | Cc1cccc(C(=O)N2CCC(c3nc4ccccc4s3)CC2)c1 | 41.2% (active)
11 | Cn1c(=O)n(C)c2cc(NS(=O)(=O)c3ccc(F)cc3)ccc21 | 4.92%
12 | COc1cc(C(=O)NCc2cc3cc(Cl)ccc3n2C)cc(OC)c1OC | -19.2%
13 | COc1ccc(Nc2cc(=O)n(-c3ccccc3)c3c2c(=O)n(C)c(=O)n3C)cc1 | 12.9%
14 | O=C(COC(=O)/C=C/c1ccc(Br)o1)Nc1cccc(S(=O)(=O)N2CCOCC2)c1 | -15.6%
15 | COc1ccc(OC)c(Cc2cnc3nc(N)nc(N)c3c2C)c1 | -0.49%
16 | COc1ccccc1N(C)S(=O)(=O)c1ccc(C(=O)N2CCC(C(N)=O)CC2)cc1 | -7.95%
17 | C=Cn1cc[n+](CC(=O)c2ccc(OC)c(OC)c2)c1 | 8.24%
18 | CC1(Cc2ccccc2C#N)C(=O)Nc2ccc(-c3ccc4[nH]ccc4c3)cc21 (stereo unspecified) | 8.72%
19 | Cc1ccc(CN2CC(C(=O)NNC(=O)Cn3ccc(C(F)(F)F)n3)CC2=O)cc1 (stereo unspecified) | -4.1%
20 | O=C1CCN(CCc2ccccc2)CCN1CCOc1ccccc1 | -21.3%
21 | COc1cc(S(=O)(=O)N(Cc2cccs2)C2CC2)ccc1-n1cnnn1 | -5.47%
22 | Cc1cc(C)n2nc(C(=O)OCC(=O)N(CCC#N)c3ccc(F)cc3)nc2n1 | -14.2%
23 | COc1ccccc1OCC(=O)Nc1c2c(nn1-c1ccc(F)cc1)CS(=O)(=O)C2 | -12.4%

Row | Structure (SMILES) | inhibition
24 | CCOc1ccc(CCNC(=O)C2=C(C)C(=O)OC23CCC(C)CC3)cc1OCC (stereo unspecified) | -7.29%
25 | Cn1cnnc1Sc1ccc(CN2CCN(C3CCCC3)C(CCO)C2)o1 (stereo unspecified) | 25.2% (active)
26 | COc1ccc(-c2[nH]ncc2CN(C)Cc2cccnc2)c(F)c1 | -0.76%
27 | O=C(Nc1cccc(Cl)c1)c1cncn1-c1ccc(F)cc1 | -4.54%
28 | CC(C)Cc1ccc(-c2cc3nc(NCc4cccc(Cl)c4)ccn3n2)cc1 | -8.68%
29 | O=C(NCc1ccccc1Cl)C1CCN(c2ncnc3c2nc2n3CCCCC2)CC1 | -5.23%
30 | CCC(C)NCCOCCOc1ccc(Br)cc1C (stereo unspecified) | 34.6% (active)
31 | COc1ccc(OC)c(C2C3=C(N=c4s/c(=C\c5cccc(O)c5)c(=O)n42)c2ccccc2CC3)c1 (stereo unspecified) | -14.9%
32 | COc1ccccc1Oc1ccc(S(=O)(=O)Nc2cccnc2)cc1 | 35.1% (active)
33 | Cc1ccc(OCCCCN2CCCCC2)c(Br)c1 | 22.6%
34 | O=C(Nc1ccc(F)cc1)C1CCN(C(=O)c2ccc([N+](=O)[O-])cc2)CC1 | -0.31%
35 | O=C(c1ccco1)N1CCN(C(=O)C2c3ccccc3Oc3ccccc32)CC1 | 11.3%
36 | Cc1cc(OCCN2CCCC2)ccc1C(C)C | -3.45%
37 | O=C1CCCC2=C1C(c1cccs1)n1nc(SCc3ccccc3)nc1N2 (stereo unspecified) | -6.44%
38 | Cc1ccc(C(C)C)cc1OCCN1CCCC1 | 53% (active)
39 | O=C(Nc1ccncc1)c1cc2ccccc2o1 | 11.1% (active)
40 | C=CCOC(=O)C1=C[C@@H](c2ccc3c(c2)OCO3)C[C@@H](OCCCCO)O1 | -1.17%
41 | COc1ccccc1C(=O)Nc1ccnn1C1CCN(Cc2cnn(C)c2)CC1 | -12.3%
42 | CCc1ccccc1OCC(=O)Nc1ccc(C)c(S(=O)(=O)N2CCCCCC2)c1 | 6.49%
43 | Cc1cc(C)cc(NC(=O)C(OC(=O)c2ccc(O)cc2)c2ccccc2)c1 (stereo unspecified) | 29.5% (active)
44 | CN(C)Cc1ccc(F)cc1Sc1cc(Cl)ccc1Cl | 91.5% (active)
45 | CCC(=C/c1sc2ccc3ccccc3c2[n+]1C)/C=C1\Sc2ccc3ccccc3c2N1C | -7.73%
46 | CCC1Oc2ccccc2N(CC(=O)NCCCN2CCN(CC)CC2)C1=O (stereo unspecified) | -1.31%

Row | Structure (SMILES) | inhibition
47 | COC(=O)CCCC1=CC2=C(c3ccccc3)C(=O)C(C)(OC(=O)C3CCCC3)C(=O)C2=CN1c1ccc(OC)cc1 (stereo unspecified) | 4.39%
48 | Fc1ccc(CNCc2ccc(Br)cc2)cc1 | -0.53%
49 | CCCc1noc2c1/C(=N\O)CCC2 | -7.37%
50 | CCOC1=C2[C@H]([C@H]3C(=O)N(c4ccccc4)C(=O)[C@H]3C1)[C@@H](c1ccccc1)N(S(=O)(=O)c1ccc(C)cc1)[C@H]2c1ccccc1 | -3.55%
51 | CCCC1=Nc2cc(C(=O)NCCN3CCCC3)ccc2Sc2ccccc21 | 44% (active)
52 | O=C(CCc1ccc(S(=O)(=O)N2CCOCC2)cc1)OCC(=O)c1ccc(Br)cc1 | 9.26%
53 | O=C1C=C(c2ccccc2)CCC1 | 6.35%
54 | Cc1ccc2cc(CCNC(=O)c3ccc4c(c3)OCO4)c(=O)[nH]c2c1 | -6.75%
55 | CC(=O)N(Cc1cc(=O)[nH]c2ccccc12)c1ccc(C)cc1C | -12.4%
56 | CCOC(=O)C1=CCC2C(=O)N(Cc3ccccc3)C(=O)C12 (stereo unspecified) | -8.51%
57 | Nc1nc2c(ncn2[C@@H]2O[C@H](CNS(=O)(=O)N3CCc4ccccc4C3)[C@@H](O)[C@H]2O)c(=O)[nH]1 | -4.64%
58 | CC/C(=N\NC(=S)NC(C)C)c1ccc(OC(F)F)cc1 | 8.57%
59 | O=C(c1ccccc1)C(O)(CN1CCCCC1)c1ccccc1 (stereo unspecified) | 1.74%
60 | FC(F)(F)c1cccc(N/N=C/c2ccccc2)c1 | -6.47%
61 | CNS(=O)(=O)c1cnccc1N1CCN(c2cccc(C)c2)CC1 | -21.3%
62 | CCOC(=O)c1cc(-c2nnc(-c3cc(OC)c(OC)c(OC)c3)o2)c(C)nc1C | -32.2%
63 | COc1ccc(C)cc1NC(=S)Nc1ccccc1SC | -4.63%
64 | CCOC(=O)c1[nH]c2ccc(C)cc2c1N=C(C)N(C)C | 33.5% (active)
65 | CC(=O)NS(=O)(=O)c1ccc2c(c1)Cc1cc(S(=O)(=O)NC(C)=O)ccc1-2 | -13.4%
66 | CN(CCO)C(=O)c1nc[nH]c1C(=O)N(C)Cc1ccccc1 | -4.9%
67 | CC(CCc1ccc(O)cc1)NCc1ccc(Cl)cc1Cl (stereo unspecified) | 30.2% (active)
68 | CC#CC[N+](C)(C)CCCCCC | -12.7%
69 | OCCc1ccc(NCCc2ccco2)cc1 | 0.71%

Row | Structure (SMILES) | inhibition
70 | CCCNC(=S)NC1CC2CCCC(C1)N2CC(C)C (stereo unspecified) | 29.5%
71 | COc1ccc(C(C(=O)NC2CCCCC2)N(C(=O)Cc2c[nH]c3ccccc23)c2ccccc2)cc1OC (stereo unspecified) | -2.89%
72 | Cc1cc2nc(-c3ccc(Cl)cc3)c(Cc3cccc(F)c3)n2c(C)c1Br | 0.42%
73 | COCCn1c(=S)[nH]c2cc(C(=O)NCCc3ccc(OC)c(OC)c3)ccc2c1=O | -6.48%
74 | O=C(O)CC/C(=N\NC(=O)c1ccc(F)cc1)c1ccc(Br)cc1 | -10.2%
75 | CCN(CC)S(=O)(=O)c1ccc(N(C)Cc2ccc(C(F)(F)F)cc2)nc1 | 61.2% (active)
76 | CN(CC(=O)Nc1ccc(S(=O)(=O)N2CCCC2)cc1)Cc1ccc(Cl)c(Cl)c1 | 34.9% (active)
77 | CCN1CCC2(CC1)N=C(c1ccc(F)cc1)C(=S)N2C(=O)c1ccc(C)cc1 | 90.6% (active)
78 | Cc1cccc2c1-c1sc(C(=O)NCCCN3CCc4ccccc4C3)cc1CO2 | 58.2% (active)
79 | Cc1ccc(S(=O)(=O)N2CCOCC2)cc1C(=O)NCc1ccc(F)cc1 | 9.1%
80 | CC1CN(S(=O)(=O)c2ccc(C(=O)NN3CCN(C)CC3)cc2)CC(C)O1 (stereo unspecified) | 9.23%
81 | Cc1cccc(C(=O)OC(C)CN2CCN(C)CC2)c1 (stereo unspecified) | -1.32%
82 | O=C(NCC1CCCO1)c1cc2c([nH]c3ccccc32)c(-c2ccc(F)cc2)n1 (stereo unspecified) | 42.6% (active)
83 | C[C@@H]1CN([C@H](C)CO)C(=O)c2cc(Br)cnc2O[C@@H]1CN(C)Cc1cncnc1 | -11.6%
84 | Cc1cccc(CN2CCN(C3CN(Cc4cn(Cc5ccccc5F)nn4)S(=O)(=O)C3)CC2)c1 (stereo unspecified) | -4.3%
85 | CCOc1ccc(CN(Cc2ccco2)C(c2cccs2)c2nnnn2C(C)(C)C)cc1 (stereo unspecified) | 18.8%
86 | COCCn1c(SCC(=O)Nc2cc(OC)ccc2OC)nc2c(c1=O)SC(C)C2 (stereo unspecified) | -11.7%
87 | COc1cc(C(=S)N2CCOCC2)ccc1O | 0.12%
88 | C/C=C/c1ccc(OCCCCN2CCC(C)CC2)c(OC)c1 | 10.4%
89 | Cc1cc(C)cc(OCC(=O)Nc2ccc(S(=O)(=O)Nc3ccccn3)cc2)c1 | -5.97%
90 | COc1cc2ccccc2cc1C(=O)Nc1ccc(S(=O)(=O)Nc2cc(C)on2)cc1 | 103% (active)
91 | CC(=O)NC(c1cccs1)c1cc(Br)c2cccnc2c1O (stereo unspecified) | -13.2%

— PubChem BioAssay AID588852 (The Scripps Research Institute Molecular Screening Center, 2011)
